From PubChem BioAssay
KB-V1 cytotox – kills drug-selected multidrug resistant KB-V1 cells; KB-V1 MDR cells viability, CellTiter-Glo, 72 h; Potency, µM (series often up to 46.1 µM), hits mostly cytotoxic; actives 3.4% (n = 400,000); AID 1347076; note: nearly all actives have a fitted effect of over 60% in size
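Luminescent ATP read-out (CellTiter-Glo, 10 min) measures survival of drug-selected KB-V1 MDR cells after 72 h, 37 degrees C compound exposure. Medium: phenol-red-free DMEM, 10% FBS. Values from fitted concentration-response curves.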
SW480 rereplic – inducers of DNA re-replication in SW480 colon cancer cells; AID 624297; actives 1.8% (n = 340,000); SW480 DNA re-replication, Hoechst DNA content imaging, 48 h; Potency, µM (doses to about 46.1 µM), most hits filed as activators; note: nearly all actives have a fitted effect of over 55% in size
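Image-based DNA-content assay: after two days of treatment, nuclei were labelled with the DNA dye Hoechst and imaged, and hits were compounds raising the count of nuclei showing high fluorescence intensity.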
D3 ag – agonists of human D3 dopamine receptor | P35462 | max activation, % | D3R DiscoveRx beta-arrestin cells, luminescence, 90 min | actives 0.58% (n = 410,000) | AID 652048; in the data active = max activation above about 30%
Target sequence (P35462 whole entry, looked up): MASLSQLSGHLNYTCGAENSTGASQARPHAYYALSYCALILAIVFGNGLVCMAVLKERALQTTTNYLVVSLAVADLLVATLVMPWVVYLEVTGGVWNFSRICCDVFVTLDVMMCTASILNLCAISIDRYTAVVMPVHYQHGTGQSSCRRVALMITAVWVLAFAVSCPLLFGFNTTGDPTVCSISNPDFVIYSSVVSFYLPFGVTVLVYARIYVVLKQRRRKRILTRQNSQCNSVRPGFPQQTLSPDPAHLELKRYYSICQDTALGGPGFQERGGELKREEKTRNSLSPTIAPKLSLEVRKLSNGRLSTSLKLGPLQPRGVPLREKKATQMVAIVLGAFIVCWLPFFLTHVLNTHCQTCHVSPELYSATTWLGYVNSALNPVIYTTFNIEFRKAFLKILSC
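Cells at 1500/well, incubated overnight, then treated with pinned compounds (dopamine as control) for 90 min at 37 degrees C. DiscoveRx reagent added for 30 - 60 minutes at room temperature; luminescence read.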
D3 antag – blocks the human D3 dopamine receptor; D3R cells, DiscoveRx beta-arrestin luminescence, antagonist mode; stronger effect = lower value; max response, negative = inhibition, %; P35462; AID 652054; actives 2.5% (n = 360,000); in the data active = max response below about -50%; inconclusive = no clear call, values can overlap the other calls
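Cells plated overnight at 1500 cells/well, then exposed to library compounds with dopamine controls for 90 minutes at 37 degrees C. DiscoveRx reagent added for 30–60 minutes at room temperature; luminescence read, quantitative HTS format.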
KB-3-1 tox – kills parental KB-3-1 adenocarcinoma cells. KB-3-1 viability, CellTiter-Glo ATP luminescence, 72 h. Potency, µM (doses to about 46.1 µM), most hits filed as cytotoxic. actives 1.4% (n = 400,000). AID 1347075; note: nearly all actives have a fitted effect of over 60% in size
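Parental KB-3-1 viability, qHTS format: 72 h compound exposure, 37 °C; CellTiter-Glo; media-only wells and DMSO plates as controls; concentration-effect fits on corrected data.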
MCF10A rereplic – inducers of DNA re-replication in MCF 10A breast cells; AID 624296; MCF 10A DNA re-replication, Hoechst nuclear intensity, 48 h; actives 2.9% (n = 350,000); Potency, µM (top dose mostly 46.1 µM), usual class: activators; note: nearly all actives have a fitted effect of over 50% in size
Hits are given with their value; [ ] = another dose, or the depositor's remark. Hits are enriched below; roughly 8.9% of the tested compounds scored in any of these assays. Unless noted, calls come from the whole dose curve; as a rule, active = well fitted curve in the direction sought with a large enough effect; inconclusive = small, poorly fitted or top-dose-only effect, or another doubt; inactive = no such curve, though single readings can be large; an effect the other way counts as inactive or inconclusive.

Screening CCN(CC)S(=O)(=O)c1cc(C(=O)Nc2ccccc2[N+](=O)[O-])ccc1Cl returned KB-V1 cytotox inconclusive, SW480 rereplic 16µM, D3 ag inactive, D3 antag inactive, KB-3-1 tox inactive and MCF10A rereplic inconclusive.
Screening COc1cc(/C=N/NC(=O)Cc2ccccc2)cc([N+](=O)[O-])c1O returned KB-V1 cytotox inactive, SW480 rereplic inactive, D3 ag inactive, D3 antag -55.6, KB-3-1 tox inactive and MCF10A rereplic inactive.
`O=C1c2ccccc2C(=O)C1c1ccc(F)cc1` gave SW480 rereplic inactive, D3 ag 62 and MCF10A rereplic inactive.
For CCSc1nnc(NC(=O)NCC(F)(F)F)s1 the results were KB-V1 cytotox inactive, SW480 rereplic inactive[9.22 µM], D3 ag inactive, D3 antag -83, KB-3-1 tox inactive and MCF10A rereplic inactive.
For CCN(CC)c1ccc(NC(=O)C(NS(=O)(=O)c2cccs2)C(C)C)c(C)c1 (configuration not stated) the results were KB-V1 cytotox inactive, D3 ag inactive and KB-3-1 tox inactive.
Screening Cc1ccc(/C=N/NC(=O)c2cccs2)cc1[N+](=O)[O-] returned KB-V1 cytotox 15µM, SW480 rereplic inactive, D3 ag inactive, D3 antag inactive, KB-3-1 tox inactive and MCF10A rereplic inactive.
COc1ccc(C(CNC(=O)c2cc(S(=O)(=O)NCc3ccccc3)ccc2C)N2CCOCC2)cc1 (configuration not stated) was read as KB-V1 cytotox inactive, SW480 rereplic inactive, D3 ag inactive, D3 antag inactive, KB-3-1 tox inactive and MCF10A rereplic inactive.
CCOC(=O)/C(=N\Nc1ccccc1)S(=O)(=O)c1ccccc1 was read as KB-V1 cytotox inactive, SW480 rereplic inactive, D3 ag inactive, D3 antag inactive, KB-3-1 tox inactive and MCF10A rereplic inactive.
For COc1ccc2ncc3c(-c4ccc(C)c(C)c4)nn(CC(=O)NC4CCCCC4)c3c2c1 the results were KB-V1 cytotox inactive, D3 ag inactive and KB-3-1 tox inactive.
For CC(=O)Nc1ccc(NC(=O)c2nc(SCc3ccccc3F)ncc2Cl)cc1 the results were KB-V1 cytotox inactive and KB-3-1 tox inconclusive.
`CCCC(=O)O[C@]1(C(=O)COC(C)=O)CC[C@H]2C3C[C@H](F)C4=CC(=O)C=CC4(C)[C@@]3(F)[C@@H](O)CC21C` (some centres not stated) gave SW480 rereplic inactive and MCF10A rereplic inactive.
`COc1cccc(/C=N/Nc2nc3ccccc3n3cnnc23)c1O` gave KB-V1 cytotox 6.5µM, SW480 rereplic inconclusive, D3 ag inactive, D3 antag inactive, KB-3-1 tox inconclusive and MCF10A rereplic inconclusive.
For CCOc1ccc(NC(=O)Cn2c(=O)cc(C)c3c(C)nn(-c4cccc(Cl)c4C)c32)cc1 the results were KB-V1 cytotox inactive, D3 ag inactive and KB-3-1 tox inactive.
Screening CCSc1nnc(NC(=O)c2csc3c2CCC(C)C3)s1 (configuration not stated) returned KB-V1 cytotox inactive, SW480 rereplic inactive, D3 ag inactive, D3 antag inactive, KB-3-1 tox inactive and MCF10A rereplic inactive.
Screening CCOC(=O)c1c(C)[nH]c(C)c1S(=O)(=O)N1CCCC(C(=O)Nc2ccc(C)c(N(C)C)c2)C1 (configuration not stated) returned KB-V1 cytotox inactive, D3 ag inactive and KB-3-1 tox inactive.
For COc1ccc(C(=O)N2CCCC(N3CCN(c4ccccc4F)CC3)C2)c(OC)n1 (configuration not stated) the results were KB-V1 cytotox inactive, SW480 rereplic inactive, D3 ag 38.4, D3 antag inactive, KB-3-1 tox inactive and MCF10A rereplic inactive.
For C[C@@H]1CN([C@@H](C)CO)C(=O)CCCn2cc(nn2)CO[C@H]1CN(C)S(=O)(=O)c1ccccc1F the results were KB-V1 cytotox inconclusive, D3 ag inactive, D3 antag inactive and KB-3-1 tox inactive.
Screening Cc1ccc([N+](=O)[O-])cc1S(=O)(=O)N1CCn2cccc2C1c1ccccc1 (configuration not stated) returned KB-V1 cytotox inactive, D3 ag inactive and KB-3-1 tox inactive.
For O=C(C[n+]1ccccc1)Nc1ccccc1C(=O)O the results were KB-V1 cytotox inactive, SW480 rereplic inactive, D3 ag inactive, D3 antag inactive, KB-3-1 tox inactive and MCF10A rereplic inconclusive.
COc1ccc(N2CCN(CCCNC(=O)c3cc4sccc4n3C)CC2)cc1 was read as KB-V1 cytotox inconclusive, SW480 rereplic inactive, D3 ag inactive, D3 antag -57, KB-3-1 tox inconclusive and MCF10A rereplic inconclusive.
Screening Cc1cccc(/C=C\c2nc3ccccc3c(=O)[nH]2)c1 returned KB-V1 cytotox inconclusive, SW480 rereplic 21µM, D3 ag inactive, D3 antag inactive, KB-3-1 tox 15µM and MCF10A rereplic 5.8µM.
COc1ccc(N(C)S(=O)(=O)c2cccc(C(=O)NCC(c3ccco3)N3CCCC3)c2)cc1 (configuration not stated) was read as KB-V1 cytotox inconclusive, SW480 rereplic inactive, D3 ag inactive, D3 antag -57, KB-3-1 tox inactive and MCF10A rereplic inactive.
Screening CCOC(=O)N1C(=O)[C@@](c2ccc(Cl)cc2)(C(C)C)N1C(=O)OCC returned KB-V1 cytotox inconclusive, SW480 rereplic inconclusive, D3 ag inactive, D3 antag -50.7, KB-3-1 tox inactive and MCF10A rereplic 20.6µM.
CCOc1ccc(S(=O)(=O)N2CCN(c3cccc(C(F)(F)F)c3)CC2)cc1OCC was read as KB-V1 cytotox inactive, D3 ag inactive and KB-3-1 tox inactive.
Screening CCCc1nc2ccccc2c(C(=O)OCC(=O)NCc2ccc3c(c2)OCO3)c1CC returned KB-V1 cytotox inactive, SW480 rereplic inactive, D3 ag inactive, D3 antag inactive, KB-3-1 tox inconclusive and MCF10A rereplic 18.4µM.
Screening COc1ccc(-n2ccn(Cc3ccc(C)cc3)c(=O)c2=O)cc1OC returned D3 ag inactive.
Screening CC1(C(=O)NCc2ccco2)Cc2c(-c3cccc(C(N)=O)c3)ccnc2O1 (configuration not stated) returned KB-V1 cytotox inactive, D3 ag inactive, D3 antag inactive and KB-3-1 tox 10µM.
COc1cccc(C(=O)Oc2c(CN3CCOCC3)cc(Cl)c3cccnc23)c1 was read as KB-V1 cytotox 7.3µM, SW480 rereplic inactive, D3 ag inactive, D3 antag inactive, KB-3-1 tox inconclusive and MCF10A rereplic inactive.
`Cc1cccc2cc(C#N)c(NCCNC(=O)COc3ccccc3)nc12` gave KB-V1 cytotox inactive, SW480 rereplic inactive, D3 ag inactive, D3 antag inactive, KB-3-1 tox inconclusive and MCF10A rereplic inconclusive.
Screening COc1ccc2c(c1)C=C/C2=C/c1ccc(N(C)C)cc1 returned KB-V1 cytotox inactive and KB-3-1 tox inactive.
